Assay outcomes as filed in PubChem.
Shown are actives, neighbours in structure and some others; about 7.4% of the full set was active somewhere.
Rab9 promoter act – activators of Rab9 promoter; Huh7 Rab9 promoter-luciferase reporter, luminescence, 24 h; Potency, µM (doses to about 9.22 µM), for inactives: top-dose activation, negative = inhibition, actives largely listed as activators; 2.8% of 320,000 active; AID 485297; note: % of control where 0% means no effect; nearly all actives have a fitted effect of over 60% in size
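Cells were plated at 1500 per well in reduced-serum medium with 10% FBS and left 2 h. Compound in DMSO was then added for 24 h at 37 °C. Reporter signal was read by luminescence after 10 min with luciferase detection reagent.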
ELG1 genotox – inducers of genotoxicity in HEK293T ELG1-luciferase cells. HEK293T ELG1-luciferase reporter, luminescence, 16 h. Potency, µM (highest dose often 46 µM), for the others: top-dose activity change, positive = activation, actives largely listed as activators. 1.3% of 330,000 active. AID 504466; note: % of control where 0% means no effect; nearly all actives have a fitted effect of over 60% in size
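After overnight (16 hr) compound treatment at 37 °C, ELG1-luciferase HEK293T cells were lysed with ONE-Glo; luminescence quantified 30 min later at room temperature.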
SMN2 splice enh – increases expression of the SMN2 splice variant; HEK293 SMN2-luciferase splicing reporter, luminescence, 30-36 h; Potency, µM (top dose mostly 46.1 µM), for the others: top-dose activity change, positive = activation, usual class: activators; 2.8% of 210,000 active; AID 1458; note: % of control where 0% means no effect; nearly all actives have a fitted effect of over 55% in size
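HEK293 cells carry an SMN2 […]–luciferase reporter in which exon 7 inclusion puts luciferase in frame. Cells were plated 10-12 h before compound addition, then incubated 30-36 h at 37C. ONE-Glo luminescence was read; sodium butyrate at 4.5 mM final served as control.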
FLuc modulator – inhibits or activates purified firefly luciferase, miR-21 counter-screen; 6.9% of 360,000 active; P08659; purified FLuc, Km substrates, luminescence inhibition; AID 588342; Potency, µM (highest dose often 57.5 µM), inactives show at the top dose activity change, negative = inhibition, hits mostly inhibitors;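 note: plate controls were vehicle for no effect and reference inhibitor for full effect; nearly all actives have a fitted effect of over 55% in size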
Target sequence (P08659 whole entry, looked up): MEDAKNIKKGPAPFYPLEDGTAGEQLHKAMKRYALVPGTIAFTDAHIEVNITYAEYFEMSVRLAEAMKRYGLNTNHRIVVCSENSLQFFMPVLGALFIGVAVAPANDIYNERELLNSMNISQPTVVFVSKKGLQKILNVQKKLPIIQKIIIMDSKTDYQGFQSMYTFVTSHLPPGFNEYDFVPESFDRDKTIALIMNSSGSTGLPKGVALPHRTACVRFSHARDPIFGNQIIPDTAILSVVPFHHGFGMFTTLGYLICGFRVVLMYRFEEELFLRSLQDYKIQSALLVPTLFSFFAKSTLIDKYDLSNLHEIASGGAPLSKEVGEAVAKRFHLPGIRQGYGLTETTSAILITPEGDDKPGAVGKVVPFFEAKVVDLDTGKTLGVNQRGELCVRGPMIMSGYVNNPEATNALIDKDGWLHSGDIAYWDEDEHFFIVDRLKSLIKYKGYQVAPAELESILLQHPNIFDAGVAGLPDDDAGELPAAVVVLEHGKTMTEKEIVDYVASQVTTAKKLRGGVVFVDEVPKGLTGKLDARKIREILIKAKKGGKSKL
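Purified P. pyralis luciferase, 10 nM final, with Km-level 10 uM D-luciferin and 10 uM ATP in 50 mM Tris acetate pH 7.5, 10 mM Mg acetate, 0.01% Tween-20, 0.05% BSA; 6-point qHTS titration about 60 µM downward; luminescence read.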
NPC1 promoter act – activators of NPC1 promoter | AID 485313 | Potency, µM (series often up to 9.22 µM), for inactives: top-dose activation, most hits filed as activators | 2.4% of 320,000 active | Huh7 NPC1 promoter luciferase reporter, 24 h; note: % of control where 0% means no effect; nearly all actives have a fitted effect of over 60% in size
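Huh7 cells stably carrying NPC1 promoter–luciferase, plated in Opti-MEM with 10% FBS for 2 h, were exposed to compound in DMSO for 24 h at 37 °C; luciferase reagent was added for 10 min and luminescence read.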
Starred values were filed as active, the others as inactive; ? = inconclusive; . = not tested or not shown. Calls come from the whole dose curve; as a rule, active = well fitted curve in the direction sought with a large enough effect; inconclusive = small, poorly fitted or top-dose-only effect, or another doubt; inactive = no such curve, though single readings can be large; an effect the other way counts as inactive or inconclusive. Potency is the fitted concentration of half-maximal effect.

SMILES | Rab9 promoter act | ELG1 genotox | SMN2 splice enh | FLuc modulator | NPC1 promoter act
CC(C)c1ccc(OCc2cccc(C(=O)N/N=C/c3cccnc3)c2)cc1 | ? | 0.46µM* | 0.22µM* | 0.85µM* | 0.28µM*
CCN(CC)c1ccc(/C=C(\C#N)c2nc(-c3cccs3)c(NC(C)=O)s2)cc1 | -9% | -1% | . | ? | -7%
COc1ccc(/C=N/NS(C)(=O)=O)c(OC)c1 | -3% | -3% | -5% | 5% | -8%
CC(/C=N/Nc1nnc(C)c(=O)[nH]1)=C\c1ccccc1 | ? | 15% | ? | 12µM* | ?
CC1(C)CC(=O)C=C(NNC(=O)c2ccccc2O)C1 | 3.2µM* | 17% | 18µM* | 0.85µM* | ?
CC(C)(C)NC(=S)Nc1ccc(Br)cc1 | 15% | 2% | -22% | 19µM* | 6%
NNC(=O)c1ccc(Cn2cc(Cl)cn2)o1 | -1% | 0% | . | -16% | -5%
CCc1ccccc1NC(=O)CSc1nnc(-c2cc(C)[nH]n2)n1N | -7% | 4% | . | -1% | 11%
C=CCc1ccc(OCCCOc2ccc(C)c(C)c2)c(OC)c1 | -4% | -2% | -12% | -8% | 0%
c1ccc(OCCSc2nc3ccccc3o2)cc1 | 21% | 14% | -10% | 21µM* | 19%
CCCC(=O)Nc1cccc(-c2nc3cc(C)c(C)cc3o2)c1C | . | . | ? | 0.27µM* | .
O=C1C(=O)N(C2CCN(C(=O)c3ccccc3F)CC2)CCN1Cc1ccc(F)cc1 | . | . | . | -1% | .
C/C(=N\NC(=O)c1cccc(Br)c1)c1cccc(NC(=O)c2ccc(C)o2)c1 | 2% | -2% | -1% | 17µM* | 0%
C/C(Cl)=C/CCl | . | . | -4% | . | .
Cc1sc(NC(=O)c2ccc(Br)s2)c(C(N)=O)c1C | ? | ? | 10µM* | 1.7µM* | ?
Cc1ccc(-c2nc3cc(NC(=O)c4cc5ccccc5o4)ccc3o2)cc1 | . | . | 9% | -10% | .
COC(=O)c1cc(OC)c(OC)cc1NC(=O)c1cccc(OC)c1OC | -8% | -5% | -14% | -4% | 3%
Cc1ccccc1-c1nn2c(=O)cc(CN3CCN(C(=O)c4ccc(C(C)(C)C)cc4)CC3)nc2s1 | . | . | . | -8% | .
Cc1ccc(NC(=O)Nc2ccc3c(c2)CCC3)cc1 | 2µM* | ? | . | ? | 2µM*
CCN(CC)S(=O)(=O)c1ccc2c(c1)N(CC(=O)N1CCN(c3cccc(C)c3)C(C)C1)C(=O)CO2 (stereo not given) | . | . | . | -2% | .
Oc1ccccc1-c1cc(-c2ccc(F)cc2)n[nH]1 | 7% | 5.8µM* | . | 3.4µM* | ?
COc1ccc(Cn2c(C3CC3)nc3ccc(NC(C)=O)cc3c2=O)cc1 | 1.6µM* | ? | 11µM* | 11µM* | 2.2µM*
COc1ccc(NC(=O)Cn2c(=O)n(CCC(=O)NCc3ccccc3OC)c(=O)c3ccccc32)cc1Cl | . | . | 9% | -2% | .
Cn1cccc1CC(=O)N/N=C/c1cccc2ccccc12 | 2% | 1% | 8% | -2% | 5%
c1ccc2c(c1)NC1(CCCCCC1)n1c-2nc2ccccc21 | 3.2µM* | 4µM* | 10µM* | 13µM* | ?
SMILES | Rab9 promoter act | ELG1 genotox | SMN2 splice enh | FLuc modulator | NPC1 promoter act
CCc1ccc2nc(N3CCN(C(=O)C4CC4)CC3)sc2c1 | . | . | . | 15µM* | .
O=C(O)c1cc(N/N=C/c2ccc3c(c2)OCO3)ccc1Cl | 0.1µM* | ? | 4.5µM* | 0.76µM* | 0.28µM*
COc1cc(C(=O)Nc2ccc3c(c2)ncn3C)cc(OC)c1OC | -25% | ? | . | ? | -27%
Cc1cccc(NC(=O)c2cnc3sccn3c2=O)c1C | 1.1µM* | 4.1µM* | 5.6µM* | 2.7µM* | ?
COc1ccccc1/C=N/OC(=O)c1ccc(F)cc1 | 1% | 3% | . | 3.4µM* | 3%
Cc1ccc(-c2noc(-c3ccccc3C(=O)N3CCN(C)CC3)n2)cc1 | 15% | ? | -4% | ? | 0%
C=CCN1C(=O)/C(=C\C(C)=C\c2ccccc2)SC1=S | 1% | ? | . | 8.5µM* | 14%
Cc1ccc(-c2nc3ccc([N+](=O)[O-])cc3[nH]2)cc1 | 1.6µM* | ? | 1.3µM* | 0.85µM* | 1.6µM*
COC(=O)c1ccccc1NC(=O)Nc1cc(C)ccn1 | -2% | 2% | -9% | 2% | 1%
